The values below come from PubChem BioAssay (NCATS).

“And” between values parts separate entries of the source, which are not always exact repeats. Equal entries are not always repeated. A number with no mark means an inactive call. Inconclusive results are not listed. The source made the active and inactive calls. Unless noted, the call rests on the fitted dose curve; in most records, active means well fitted curve in the direction sought with a large enough effect; inconclusive means small, poorly fitted or top-dose-only effect, or another doubt; inactive means no such curve, though single readings can be large; an effect the other way counts as inactive or inconclusive.

One experiment relates to PA-1. Description: Primary qHTS to identify gynecologic anti-cancer compounds using libraries of approved drugs and bioactive compounds (AID 1345084). Further: nearly all actives have a fitted effect of over 55% in size. Further: potency means the concentration at half of the fitted maximal effect. To be noted: Gynecologic cancer cell panel viability, ATPlite luminescence, 48 h; series mostly up to 57.5 µM. The gist of the method: (§1)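 Five-point cytotoxicity, 48 h drug exposure at 37 C, 5% CO2, on cells seeded 16 h beforehand. ATP content read by ATPlite luminescence.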

The test system of another experiment is SKOV3. The experiment is described as above. The conditions noted are these: Gynecologic cancer cell panel viability, ATPlite luminescence, 48 h; series mostly up to 57.5 µM. An outline of the steps:
as §1
A general note: ATP-based viability assays read luminescence as a measure of living cells.

Another experiment relates to Tov-21-G. Described as above. To be noted: Gynecologic cancer cell panel viability, ATPlite luminescence, 48 h; series mostly up to 57.5 µM. An outline of the steps: as §1
Experiment [1] is described as follows: Drug repurposing screens with cells derived from glioblastoma tumor samples (AID 1345199). Further: potency means the concentration at half of the fitted maximal effect. On activity, negative = cell killing: on the % scale 0 is the no-effect control and ±100 the full control effect. On all read-outs here: nearly all actives have a fitted effect of over 40% in size. To be noted: GBM patient neurospheres viability, ATP luminescence, 48 h; for Potency: tumour line A. The gist of the method: (§2)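 Primary testing used CD133+ neurospheres from four GBM patients, seven concentrations, 48 h exposure and ATP-based viability; confirmation added three slower-growing patient lines.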

For the next experiment, the system named is Tov112D. Description: Primary qHTS to identify gynecologic anti-cancer compounds using libraries of approved drugs and bioactive compounds (AID 1345084). Further: nearly all actives have a fitted effect of over 55% in size. Further: potency means the concentration at half of the fitted maximal effect. To be noted: Gynecologic cancer cell panel viability, ATPlite luminescence, 48 h; series mostly up to 57.5 µM. An outline of the steps: as §1
Another experiment deals with astro. Description: Drug repurposing screens with cells derived from glioblastoma tumor samples (AID 1345199). Further: nearly all actives have a fitted effect of over 40% in size. Further: potency means the concentration at half of the fitted maximal effect. On activity, negative = cell killing: on the % scale 0 is the no-effect control and ±100 the full control effect. To be noted: viability, ATP luminescence, 48 h; series mostly up to 45.9 µM. The gist of the method: as §2
Experiment [2] addresses Nuclear receptor subfamily 1 group I member 2 (Rattus norvegicus) (UniProt Q9R1A7). Description: qHTS assay for small molecule activators of the rat pregnane X receptor (rPXR) signaling pathway (AID 651751; call rule not given here; further: 0% is about no effect). To be noted: rPXR reporter cells, luciferase (One-Glo), 24 h. (In general: In qHTS, concentration-response curves come from the screen itself.)
Experiment [3] in a line: qHTS assay for small molecule activators of the human pregnane X receptor (PXR) signaling pathway (AID 720659; call rule not given here; further: 0% is about no effect).
Experiment [4] in a line: qHTS assay to identify inhibitors of the type 1 interferon - major histocompatibility complex class I in skeletal muscle: Counter screen cell viability and HiBit confirmation (AID 1347412). Further: on the % scale 0 is the no-effect control and ±100 the full control effect; nearly all actives have a fitted effect of over 60% in size. The conditions noted are these: iHSKM muscle cells + IFN-b, HiBiT or CellTiter-Glo, 24 h; Potency: HiBiT; Viability, at 45.9 µM (top of the series). The gist of the method: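 Human myoblast knock-in line, 4.0 ng/ml IFN-beta stimulation, 24 h compound treatment. Endpoints: HiBiT lytic luminescence (HLA-B level) and CellTiter Glo (ATP). Dosing 12 concentrations, 3-fold steps, 46 uM highest final.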

Where [5] appears, read: at 45.9 µM (top of the series), tumour line B.
Setting [6] is: at 46.1 µM (top of the series), tumour line C.
Setting [7] is: at 45.9 µM (top of the series), tumour line D.

Sequence of Nuclear receptor subfamily 1 group I member 2 (Rattus norvegicus) (Q9R1A7 whole entry, looked up): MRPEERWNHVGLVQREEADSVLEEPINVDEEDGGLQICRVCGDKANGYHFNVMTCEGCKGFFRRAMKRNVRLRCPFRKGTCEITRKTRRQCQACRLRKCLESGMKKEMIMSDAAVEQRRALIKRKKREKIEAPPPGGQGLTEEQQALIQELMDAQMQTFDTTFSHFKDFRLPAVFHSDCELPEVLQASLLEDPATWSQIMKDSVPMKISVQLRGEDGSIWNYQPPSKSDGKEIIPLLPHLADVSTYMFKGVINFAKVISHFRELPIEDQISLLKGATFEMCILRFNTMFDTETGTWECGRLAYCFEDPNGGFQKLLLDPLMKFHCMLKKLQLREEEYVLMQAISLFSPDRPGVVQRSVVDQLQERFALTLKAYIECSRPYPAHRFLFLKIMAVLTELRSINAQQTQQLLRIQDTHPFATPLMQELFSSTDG

Turning to `CC(=O)Nc1ccn(C2COC(COC(=O)c3ccccc3)O2)c(=O)n1` (stereo not drawn), the Potency entry with PA-1, with SKOV3 and in the experiment with Tov-21-G was “inactive” each time. Besides, the activity, negative = cell killing in experiment [1] (setting [5]) was -21.5%; in [1] (setting [6]), -14.9%.
As to `Cc1ccccc1N1CCN(CCc2nnc3n2CCCC3)CC1`, the Potency entry with PA-1, in the experiment on SKOV3, with Tov-21-G, in the experiment with Tov112D and with astro was “inactive” throughout. For the same molecule, the activity, negative = cell killing in experiment [1] (setting [5]) was -2%; in experiment [1] (setting [6]), 19.6%.
Consider `Oc1ccccc1`, for which the Potency result in the experiment on PA-1, in the experiment on SKOV3, in the experiment with Tov-21-G, with Tov112D and in the experiment on astro was “inactive” throughout. Besides, the activity, negative = cell killing in experiment [1] (setting [5]) is 8.9%; in [1] (setting [7]), -14.6%; in experiment [1] (setting [6]) it was -15.8%. Also, the max response in [2] is -2.24% and -1.02% and -2.45%. The result in experiment [3] was inactive.
On to `CO[C@]1(NC(=O)CSC(F)F)C(=O)N2C(C(=O)O)=C(CSc3nnnn3CCO)CO[C@H]21`, for which the Potency result in the experiment on PA-1, with SKOV3, in the experiment on Tov-21-G, with Tov112D and in the experiment on astro was “inactive” each time. Also, the activity, negative = cell killing was 4.83% in experiment [1] (setting [5]), -21.2% in [1] (setting [7]) and -14% in experiment [1] (setting [6]).
On to `CC1(C)S[C@@H]2[C@H](NC(=O)C(c3ccccc3)S(=O)(=O)O)C(=O)N2[C@H]1C(=O)O` (stereo partly drawn), for which the Potency result in the experiment with PA-1, with SKOV3, in the experiment on Tov-21-G, in the experiment with Tov112D and with astro was “inactive” throughout. Further, the activity, negative = cell killing in [1] (setting [5]) was -7.89%; in experiment [1] (setting [7]), -16.5%; in experiment [1] (setting [6]) it was 4.53%.
On to `CC(=O)[C@@]1(O)CC[C@H]2[C@@H]3C[C@H](C)C4=CC(=O)CC[C@]4(C)[C@H]3CC[C@@]21C`, for which the Potency entry (with PA-1; in the experiment on SKOV3; in the experiment with Tov-21-G; with Tov112D; in the experiment with astro; in [4]) was “inactive” each time. The figures for the activity, negative = cell killing in [1] (setting [5]), in [1] (setting [7]) and in [1] (setting [6]) were -5.63%, -15.6% and -11.3%, respectively.
Consider `C[C@]12CCC(=O)C=C1CC[C@@H]1[C@@H]2[C@@H](O)C[C@@]2(C)[C@H]1CC[C@]2(O)C(=O)COC(=O)CCC(=O)O`, for which the Potency result in the experiment with PA-1, in the experiment with SKOV3, in the experiment on Tov-21-G, with Tov112D and in the experiment with astro was “inactive” throughout. For the same molecule, the activity, negative = cell killing in [1] (setting [5]) was -2.56%; in experiment [1] (setting [7]) it was -26.6%; in experiment [1] (setting [6]), -2.87%.
With `CCCCC(CC)COC(=O)c1ccccc1C(=O)O` (stereo not drawn), the Potency result in the experiment with PA-1, in the experiment with SKOV3, in the experiment on Tov-21-G, in the experiment on Tov112D and in the experiment on astro was “inactive” in each case. For the same molecule, the activity, negative = cell killing is -11.6% in experiment [1] (at 91.6 µM (top of the series), tumour line B); -15.6% in experiment [1] (at 91.6 µM (top of the series), tumour line D); -7.68% in experiment [1] (at 99.2 µM (top of the series), tumour line C). Moreover, in experiment [2], the max response was 1.45% and -0.807%.
Regarding `Nc1ccc(O)cc1`, the Potency result in the experiment with PA-1, with SKOV3, in the experiment on Tov-21-G and in the experiment on Tov112D was “inactive” throughout. The Potency in the experiment on astro is 35.5 µM (active). For the same molecule, the max response in [2] is 4.17%.
As to `CCCCCCCCCCCC[N+](C)(C)Cc1ccccc1`, the Potency was 8.91 µM (active) in the experiment with PA-1; 3.16 µM (active) in the experiment with SKOV3; 7.94 µM (active) with Tov-21-G; 25.1 µM (active) in the experiment with Tov112D; 11.2 µM (active) with astro. In experiment [2], the max response was 0.668%. The molecule was classed as inactive in [3].
Consider `CCCCC(=O)OCC(=O)[C@H]1[C@H](C)C[C@H]2[C@@H]3C[C@H](F)C4=CC(=O)C=C[C@]4(C)[C@@]3(F)[C@@H](O)C[C@@]21C`, for which the Potency entry (in the experiment on PA-1; in the experiment with SKOV3; with Tov-21-G; with Tov112D; in the experiment on astro; in [4]) was “inactive” each time. Further, the activity, negative = cell killing in [1] (setting [5]) was -0.839%; in [1] (setting [7]) it was -9.99%; in experiment [1] (setting [6]) it was 14.8%.
With `CCN(CC)CC(=O)OCC(=O)[C@@]1(O)CC[C@H]2[C@@H]3CCC4=CC(=O)CC[C@]4(C)[C@H]3[C@@H](O)C[C@@]21C`, the Potency entry (in the experiment on PA-1; in the experiment on SKOV3; with Tov-21-G; in the experiment with Tov112D; in experiment [4]) was “inactive” each time.
In the case of `NC(=O)COCCN1CCN(C(c2ccccc2)c2ccc(Cl)cc2)CC1` (stereo not drawn), the Potency entry with PA-1, in the experiment with SKOV3, in the experiment with Tov-21-G, in the experiment on Tov112D and in the experiment with astro was “inactive” in each case. The activity, negative = cell killing in experiment [1] (setting [5]) is -14%. Also, the Potency in experiment [1] is 5.01 µM (active).
For the molecule `COc1cc(C=O)ccc1O`, the Potency entry in the experiment on PA-1, in the experiment on SKOV3, with Tov-21-G, in the experiment with Tov112D and in the experiment with astro was “inactive” in each case. The activity, negative = cell killing in experiment [1] (setting [5]) is -12.2%; in experiment [1] (setting [7]) it was 2.3%; in experiment [1] (setting [6]), -15.5%. Further, in [2], the max response is 1.03% and -2.41%. In addition, in experiment [3], the molecule was classed as inactive.
Regarding `O=C1CC2(CCCC2)CC(=O)N1CCNCC1COc2ccccc2O1` (stereo not drawn), the Potency result with PA-1, in the experiment with SKOV3, in the experiment on Tov-21-G, with Tov112D and in the experiment on astro was “inactive” in each case.
In the case of `O=C(OCC1(COC(=O)c2cccnc2)CCCC(COC(=O)c2cccnc2)(COC(=O)c2cccnc2)C1O)c1cccnc1`, the Potency result with PA-1, in the experiment with SKOV3, in the experiment with Tov-21-G, in the experiment with Tov112D and in the experiment with astro was “inactive” each time. Moreover, the values for the activity, negative = cell killing in experiment [1] (setting [5]), in experiment [1] (setting [7]) and in experiment [1] (setting [6]) were -11.6%, -18.7% and 2.18%, respectively.
On to `CC(C)(C)CC(=O)OCC(=O)[C@@]1(O)CC[C@H]2[C@@H]3CCC4=CC(=O)C=C[C@]4(C)[C@H]3[C@@H](O)C[C@@]21C`, for which the Potency entry (with PA-1; with SKOV3; in the experiment on Tov-21-G; in the experiment on Tov112D; in experiment [4]) was “inactive” each time.
For `c1ccc(C(O[C@H]2CCCN(CCc3ccc4c(c3)OCO4)C2)c2ccccc2)cc1`, the Potency result with PA-1, in the experiment on SKOV3, in the experiment with Tov-21-G, in the experiment with Tov112D and in the experiment on astro was “inactive” in each case. In addition, in experiment [1] (setting [5]), the activity, negative = cell killing was -23.2%. The Potency in experiment [1] was 11.2 µM (active).
